Test results: PubChem BioAssay (NCATS)
Records with an inconclusive call do not appear. Calls of active or inactive are those of the source. Calls follow the shape of the dose curve; as a rule, active = well fitted curve in the direction sought with a large enough effect; inconclusive = small, poorly fitted or top-dose-only effect, or another doubt; inactive = no such curve, though single readings can be large; an effect the other way counts as inactive or inconclusive.

Columns and labels:
[1] = target: Cytochrome P450 3A4 (Homo sapiens) (UniProt P08684); test: qHTS Assay for Inhibitors and Substrates of Cytochrome P450 3A4 (AID 884); also: potency is read from the fitted curve at half-maximal effect; nearly all actives have a fitted effect of over 50% in size
Summary of the method: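 Luminescent readout of luciferin produced by CYP3A4 (20 nM) dealkylation of Luciferin-PPXE, 25 uM (its KM). NADPH-driven reaction ran 60 min at RT after 10 min compound preincubation; data scaled to 57 uM ketoconazole as 100% inhibition.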

[2] = target: Cytochrome P450 3A4 (Homo sapiens) (UniProt P08684); test: qHTS Assay for Activators of Cytochrome P450 3A4 (AID 885); also: nearly all actives have a fitted effect of over 65% in size
Summary of the method: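 CYP3A4 activity: Luciferin-PPXE O-dealkylation, 25uM substrate, 200mM KPO4, RT throughout. Read-out is luciferase luminescence; higher values reflect activation.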

Cytochrome P450 3A4 (Homo sapiens), sequence (P08684 whole entry, looked up): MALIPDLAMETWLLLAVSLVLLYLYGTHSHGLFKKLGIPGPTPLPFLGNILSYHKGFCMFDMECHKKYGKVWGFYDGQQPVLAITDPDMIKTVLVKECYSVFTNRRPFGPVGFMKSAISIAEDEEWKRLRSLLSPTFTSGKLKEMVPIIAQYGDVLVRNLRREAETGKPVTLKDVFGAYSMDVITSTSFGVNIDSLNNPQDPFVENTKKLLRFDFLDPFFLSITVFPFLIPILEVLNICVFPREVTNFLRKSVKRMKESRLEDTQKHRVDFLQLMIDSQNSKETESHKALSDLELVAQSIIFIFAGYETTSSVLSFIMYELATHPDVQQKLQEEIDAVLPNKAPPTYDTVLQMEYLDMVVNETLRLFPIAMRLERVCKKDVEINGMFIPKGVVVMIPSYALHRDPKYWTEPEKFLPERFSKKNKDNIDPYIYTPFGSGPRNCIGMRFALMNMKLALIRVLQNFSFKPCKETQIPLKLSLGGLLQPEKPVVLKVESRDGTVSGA

Row | Compound | Potency [1] | Potency [2] | activity change, positive = activation [2]
1 | CCCCCCN(C(=O)CCCCCN1C(=O)NC(c2ccc(Cl)cc2)C(C(=O)OCc2ccccc2)=C1C)C(C(=O)NCCCC)c1ccc(OCC(=O)OC)c(C(=O)OC)c1 (stereo unspecified) | 3.16 µM (active) | inactive | –
2 | CO[C@H]1COC(=O)C/C=C\[C@H](C)[C@@H](OC)COC(=O)[C@H](Cc2ccccc2)NC(=O)C/C=C\[C@@H]1C | 3.16 µM (active) | – | -62.1% [at 11.4 µM] (inactive)
3 | Clc1ccc(C2[C@H]3CN(Cc4cccnc4)[C@H](c4ccccc4)C34CC2(c2cccnc2)C4)cn1 (stereo partly specified) | 2.51 µM (active) | inactive | –
